A number with no mark means an inactive call. Active and inactive are the calls of the source. Calls come from the whole dose curve; as a rule, active = well fitted curve in the direction sought with a large enough effect in the repeat runs; inconclusive = weak or mixed curves; inactive = flat fitted curve, though single readings scatter. Positions of bridges follow the written chain, without caps; N, C: chain ends. Non-standard residues stand in square brackets, D forms with d. Residues, ends and D or L forms follow the SMILES beside them. *: point of attachment. X2 = CC[C@H](C)CCCCC(=O)*; Dab = NCC[C@H](N)C(=O)O
experiment: qHTS assay to test for compound auto fluorescence at 590 nm (red) in HepG2 cells (AID 720674); settings: HepG2 autofluorescence, red 540/590 nm, 1 h; series mostly up to 46 µM; fluorescence, relative to Rose Bengal: at the top concentration
Summary of the method: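 HepG2 cells, 2,000 per well in MEM with 10% FBS, attached overnight at 37 C, then got 23 nL compound or DMSO. After 1 hr at 37 C, 5% CO2, red fluorescence was read at 540/590 nm against Rose Bengal sodium as reference.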
% is set by controls: 0 for no effect and ±100 for the full control effect.

SMILES | fluorescence, relative to Rose Bengal
CCCCCCCCCCCC(=O)OC[C@@H](O)C1OC[C@H](O)[C@H]1O (some centres not stated) | 0.551%
CCOc1ccc(N=Nc2ccc(N)cc2N)cc1 | 0.19%
FCOC(C(F)(F)F)C(F)(F)F | 0.183%
CCNC(=O)[C@@H]1CCCN1C(=O)[C@H](CCCN=C(N)N)NC(=O)[C@H](CC(C)C)NC(=O)[C@@H](Cc1c[nH]c2ccccc12)NC(=O)[C@H](Cc1ccc(O)cc1)NC(=O)[C@H](CO)NC(=O)[C@H](Cc1c[nH]c2ccccc12)NC(=O)[C@H](Cc1cnc[nH]1)NC(=O)[C@@H]1CCC(=O)N1 | -0.0419%
C[N@+]12CCCC[C@@H]1CCC(=C(c1cccs1)c1cccs1)C2 | -0.352%
O=C(OC[C@H]1O[C@](O)(COC(=O)c2cccnc2)[C@@H](OC(=O)c2cccnc2)[C@@H]1OC(=O)c1cccnc1)c1cccnc1 | -0.272%
COC(=O)CCC[N+](C)(C)C | -0.183%
CCCCCCCCCCCCCCCC(=O)OCC(COC(=O)CCCCCCCCCCCCCCC)OC(=O)CCCCCCCCCCCCCCC | -0.143%

experiment: qHTS assay to test for compound auto fluorescence at 535 nm (green) in HepG2 cells (AID 720675); settings: green autofluorescence 485/535 nm, 1 h; series mostly up to 46 µM; fluorescence, % of fluorescein control: at the top concentration

SMILES | fluorescence, % of fluorescein control | Potency
C[C@]12C=CC(=O)N[C@@H]1CC[C@@H]1[C@@H]2CC[C@]2(C)[C@@H](C(=O)Nc3cc(C(F)(F)F)ccc3C(F)(F)F)CC[C@@H]12 | 0.0321% | 
COc1ccc(C(=O)CCC(=O)O)c2ccccc12 | -0.107% | 
COc1ccc2cc([C@H](C)CO)ccc2c1 | -0.0048% | 
Cn1c(=O)c2c(ncn2CCOC(=O)C(C)(C)Oc2ccc(Cl)cc2)n(C)c1=O | -0.0141% | 
CCCCCC(O)/C=C/C=O (configuration not stated) | -0.0447% | 
CCC(C)[C@H]1O[C@]2(C=C[C@@H]1C)C[C@@H]1C[C@@H](C/C=C(\C)[C@@H](O[C@H]3C[C@H](OC)[C@@H](O[C@H]4C[C@H](OC)[C@H](NC(C)=O)[C@H](C)O4)[C@H](C)O3)[C@@H](C)/C=C/C=C3\CO[C@@H]4[C@H](O)C(C)=C[C@@H](C(=O)O1)[C@]34O)O2 (some centres not stated) |  | inactive
CC1(C)N=C(N)N=C(N)N1c1ccc(Cl)cc1 | 0.0831% | 
CN(C)C(=O)CCSC(SCCC(=O)O)c1cccc(/C=C/c2ccc3ccc(Cl)cc3n2)c1 (configuration not stated) | -0.0164% | 
C[C@H](CCCC(C)(C)O)[C@H]1CC[C@H]2[C@@H]3CC=C4C[C@@H](O)CC[C@]4(C)[C@H]3CC[C@]12C | 0.0912% | 
CNC(=O)c1c(I)c(C(=O)NCC(=O)Nc2c(I)c(C(=O)O)c(I)c(C(=O)NCCO)c2I)c(I)c(N(C)C(C)=O)c1I | -0.0196% | 
C=C1CC[C@@H]2[C@](C)(CO)[C@H](O)CC[C@@]2(C)[C@@H]1C/C=C1/C(=O)OC[C@H]1O | 0.0306% | 
C[C@H](CSC(=O)c1ccccc1)C(=O)N1C[C@@H](Sc2ccccc2)C[C@H]1C(=O)O | 0.198% | 
C=C[C@]1(C)C[C@@H](OC(=O)CSCCN(CC)CC)[C@]2(C)[C@H](C)CC[C@]3(CCC(=O)[C@H]32)[C@@H](C)[C@@H]1O | -0.142% | 
O=C(O)C1=C(CSc2nnnn2CS(=O)(=O)O)CS[C@@H]2[C@H](NC(=O)[C@H](O)c3ccccc3)C(=O)N12 | 0.0064% | 
COc1cc(/C=C/C(=O)N2CCN(CC(=O)N3CCCC3)CC2)cc(OC)c1OC | -0.0082% | 
CCOC(=O)c1c[nH]c2cc(OCC(C)C)c(OCC(C)C)cc2c1=O | 0.0223% | 
CCCCCCCCCCCCCCCCCCCCCCO | 0.0228% | 
CC1=C(/C=C/C(C)=C/C=C/C(C)=C/C(=O)Oc2c(C)c(C)c3c(c2C)CC[C@@](C)(CCC[C@H](C)CCC[C@H](C)CCCC(C)C)O3)C(C)(C)CCC1 | -0.011% | 
CC(C)CCCC(C)NC(C)C (configuration not stated) | 0.0116% | 
O=C(O)CCC/C=C\C[C@@H]1[C@@H](/C=C/[C@@H](O)COc2cccc(C(F)(F)F)c2)[C@H](O)C[C@@H]1O | 0.0244% | 

SMILES | fluorescence, % of fluorescein control | Potency
O=C(O)COc1ccc(CCNS(=O)(=O)c2ccccc2)s1 | 0.0863% | 
CO[C@H]1C[C@@H]2CC[C@@H](C)[C@@](O)(O2)C(=O)C(=O)N2CCCC[C@H]2C(=O)O[C@H]([C@H](C)C[C@@H]2CC[C@@H](OC(=O)C(C)(CO)CO)[C@H](OC)C2)CC(=O)[C@H](C)/C=C(\C)[C@@H](O)[C@@H](OC)C(=O)[C@H](C)C[C@H](C)/C=C/C=C/C=C/1C | 0.0967% | 
CC[C@H](C)CCCCC(=O)N[C@@H](CCN)C(=O)N[C@H](C(=O)N[C@@H](CCN)C(=O)N[C@H]1CCNC(=O)[C@@H]([C@H](C)O)NC(=O)[C@H](CCN)NC(=O)[C@H](CCN)NC(=O)[C@H](CC(C)C)NC(=O)[C@@H](CC(C)C)NC(=O)[C@H](CCN)NC1=O)[C@@H](C)O (X2-[Dab]T[Dab][Dab][Dab][dL]L[Dab][Dab][dT]; lactam 4-C) | -0.13% [at 18.6 µM] | 
C#C[C@]1(O)CC[C@H]2[C@@H]3CCC4=CC(=O)CC[C@@H]4[C@H]3C(=C)C[C@@]21CC | -0.0285% | 
C=C1CC[C@H](O)CC1=C/C=C1\CCC[C@]2(C)[C@@H]([C@H](C)CCCC(C)(C)O)CC[C@@H]12 | 0.0303% | 
CC(=O)Nc1c(I)c(C(=O)O)c(I)c(N(C)C(C)=O)c1I | 0.0187% | 
CC1(C)S[C@@H]2[C@H](NC(=O)[C@H](N)c3ccccc3)C(=O)N2[C@H]1C(=O)OCOC(=O)[C@@H]1N2C(=O)C[C@H]2S(=O)(=O)C1(C)C | 0.0477% | 
CNC(C)CCC=C(C)C (configuration not stated) | -0.059% | 
Cc1c(Cl)cccc1Nc1ncccc1C(=O)O | 0.0653% | 
CN(CCO)CC(O)Cn1cnc2c1c(=O)n(C)c(=O)n2C (configuration not stated) (tested in a mixture with another compound) | -0.0087% | 
CC[C@H](C)CCCCC(=O)N[C@@H](CCN)C(=O)N[C@H](C(=O)N[C@@H](CCN)C(=O)N[C@H]1CCNC(=O)[C@H]([C@@H](C)O)NC(=O)[C@H](CCN)NC(=O)[C@H](CCN)NC(=O)[C@H](CC(C)C)NC(=O)[C@@H](CC(C)C)NC(=O)[C@H](CCN)NC1=O)[C@@H](C)O (X2-[Dab]T[Dab][Dab][Dab][dL]L[Dab][Dab]T; lactam 4-C) | 0.0018% | 
CCCCCCCCCCCC(=O)OC[C@@H](O)C1OC[C@H](O)[C@H]1O (some centres not stated) | 0.0251% | 
CCOc1ccc(N=Nc2ccc(N)cc2N)cc1 | -0.141% | 
FCOC(C(F)(F)F)C(F)(F)F | -0.0365% | 
CCNC(=O)[C@@H]1CCCN1C(=O)[C@H](CCCN=C(N)N)NC(=O)[C@H](CC(C)C)NC(=O)[C@@H](Cc1c[nH]c2ccccc12)NC(=O)[C@H](Cc1ccc(O)cc1)NC(=O)[C@H](CO)NC(=O)[C@H](Cc1c[nH]c2ccccc12)NC(=O)[C@H](Cc1cnc[nH]1)NC(=O)[C@@H]1CCC(=O)N1 | 0.173% | 
C[N@+]12CCCC[C@@H]1CCC(=C(c1cccs1)c1cccs1)C2 | -0.106% | 
O=C(OC[C@H]1O[C@](O)(COC(=O)c2cccnc2)[C@@H](OC(=O)c2cccnc2)[C@@H]1OC(=O)c1cccnc1)c1cccnc1 | -0.126% | 
COC(=O)CCC[N+](C)(C)C | 0.0064% | 
CCCCCCCCCCCCCCCC(=O)OCC(COC(=O)CCCCCCCCCCCCCCC)OC(=O)CCCCCCCCCCCCCCC | 0.0037% | 

Reference: PubChem BioAssay (Tox21)
